Laboratory results as given in PubChem BioAssay.
Activity calls are given as the source filed them.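 How the source made its calls, unless noted: active means compound raises GLP1 secretion from the human gut endocrine cells, with no numeric limit stated; inactive means the rest.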

How the values were obtained:
[1] = Wnt pathway potentiators raising nuclear beta-catenin – imaging, WNT3A-conditioned medium, mouse C2C12, NPC library, primary screen (AID 1117326; in the data active means nuclear beta-catenin stimulation mostly above about 4.2%, no sharp cut-off; inactive means mostly below about 10%; further: reference of the scale not given here); conditions: stronger effect = higher value
[2] = stimulators of insulin release from INS-1E, primary screen, cell-based, 5 mM glucose, NPC library (AID 1117329;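 active means compound raises insulin release from rat beta cells at 5 mM glucose, no numeric limit stated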; further: reference of the scale not given here); conditions: rat INS-1E insulin secretion, at 10 µM, stronger effect = higher value
[3] = growth inhibition of GSK3B-pretreated HCT116 cells – cell-based, CellTiter-Glo, 0.2 to 20 µM (AID 1117336;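 active means compounds lowering colon cancer cell viability after pretreatment blocking the GSK3B kinase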); conditions: HCT116 viability after GSK3B inhibitor, at 20 µM, stronger effect = higher value
[4] = inhibition of endothelial tube formation, primary screen, imaging, VEGF stimulated, CD31 staining, tube area, NPC library (AID 1117340;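 active means compound that reduces growth-factor-driven endothelial tube area in a mixed cell culture, no cutoff stated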); conditions: VEGF-stimulated ADSC/ECFC co-culture, at 10 µM, stronger effect = higher value
[5] = GLP1 release stimulators, primary, NCI-H716, NPC library (AID 1117341); conditions: NCI-H716 cells, at 10 µM, stronger effect = higher value; further: reference of the scale not given here
[6] = HCT116 colon cancer cell growth inhibition, primary screen, CellTiter-Glo luminescence, NPC library (AID 1117342;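 active means compounds that lower survival of HCT116 colon cancer cells in the luminescence readout, no numeric limit stated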); conditions: at 20 µM (top of the series)
[7] = reduced SW480 viability measured with CellTiter-Glo, NPC library, primary (AID 1117343;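 active means compounds that lower viability of the colon cancer cells in the luminescence readout, with no numeric limit stated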); conditions: CellTiter-Glo luminescence; at 20 µM (top of the series)
[8] = NPC library primary testing for decreased DLD-1 cell viability via CellTiter-Glo (AID 1117346;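 active means compounds that lower survival of DLD-1 colon cancer cells in the luminescence readout, no cutoff given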); conditions: DLD-1 viability, CellTiter-Glo luminescence; at 20 µM (top of the series)

Row | Structure (SMILES) | nuclear beta-catenin stimulation ([1]; at 10 µM) | nuclear beta-catenin stimulation ([1]; stimulation, at 2 µM) | insulin secretion stimulation [2] | viability decrease [3] | tube area decrease [4] | GLP1 secretion stimulation [5] | inhibition of viability [6] | viability decrease (inhibition) [7] | viability decrease (inhibition) [8]
1 | O=C(O)COc1ccccc1 | 1.6% (inactive) | 0.3% | -2.7% (inactive) | -4.9% (inactive) | -5.1% (inactive) | 0.4% (inactive) | -0.7% (inactive) | -15.1% (inactive) | -15.4% (inactive)
2 | CC(C)NCC(O)c1ccc([N+](=O)[O-])cc1 (stereo not drawn) | -2.4% (inactive) | -1% | 5.1% (inactive) | -1% (inactive) | 15% (inactive) | -0.9% (inactive) | 17.5% (inactive) | 33.9% (active) | 1.9% (inactive)
3 | Nc1ccc(Cl)cc1C(=O)c1ccccc1F | 2.3% (inactive) | 4.2% | 5% (inactive) | 23.5% (inactive) | 25.4% (inactive) | 21.1% (active) | 44.6% (inactive) | 61.9% (active) | 12.8% (inactive)
4 | O=C1OC(c2ccc(O)c(S(=O)(=O)O)c2)(c2ccc(O)c(S(=O)(=O)O)c2)c2c(Br)c(Br)c(Br)c(Br)c21 | 3.3% (inactive) | 4.7% | 0.75% (inactive) | 22.6% (inactive) | -6.3% (inactive) | 6.8% (inactive) | -59% (inactive) | 84.5% (active) | -56.3% (inactive)
5 | CCN(CCO)CCn1c(Cc2ccccc2)nc2c1c(=O)n(C)c(=O)n2C | -2% (inactive) | 0% | 3% (inactive) | -6% (inactive) | 4.3% (inactive) | -5.3% (inactive) | 6.4% (inactive) | 15.1% (inactive) | 4.2% (inactive)
6 | O=C(O)CCCCCCNC1c2ccccc2CCc2ccccc21 | -0.3% (inactive) | -1.4% | -0.2% (inactive) | -7.3% (inactive) | -4.7% (inactive) | 0.3% (inactive) | -9.4% (inactive) | 13.9% (inactive) | -13.1% (inactive)
7 | CCCOC(=O)Cc1ccc(OCC(=O)N(CC)CC)c(OC)c1 | 0.4% (inactive) | 1.3% | -1.7% (inactive) | 0.2% (inactive) | -2.3% (inactive) | -1.8% (inactive) | 9.6% (inactive) | 8.2% (inactive) | -4.8% (inactive)
8 | CC[N+]1(CC)CCC(OC(=O)C(O)(c2ccccc2)c2ccccc2)C1 (stereo not drawn) | -0.2% (inactive) | -1.8% | 3.25% (inactive) | 4.8% (inactive) | 1.2% (inactive) | 2.4% (inactive) | 4.2% (inactive) | -12.8% (inactive) | -6.4% (inactive)
9 | C1CN2CCC1CC2 | 0.4% (inactive) | 3.2% | 1.5% (inactive) | -7.5% (inactive) | 9.8% (inactive) | 6.5% (inactive) | 4% (inactive) | 4.8% (inactive) | 3.1% (inactive)
10 | Cc1c(Cl)c(=O)oc2cc(OP(=O)(OCCCl)OCCCl)ccc12 | 0.5% (inactive) | 0% | 4.8% (inactive) | 12.2% (inactive) | 14.4% (inactive) | -2.3% (inactive) | 35.4% (inactive) | 29.5% (inactive) | 0.8% (inactive)
11 | Oc1ccc(Cl)cc1Cc1ccccc1 | 0.2% (inactive) | 0.1% | 0.7% (inactive) | 38.4% (inactive) | 4.6% (inactive) | 38% (active) | -2.2% (inactive) | 118% (active) | 85.4% (active)
12 | Clc1ccccc1N1CCNCC1 | 0.1% (inactive) | -2.2% | 5.2% (inactive) | 4.1% (inactive) | -12% (active) | 3.6% (inactive) | 48.4% (inactive) | 19% (inactive) | 2% (inactive)
13 | Nc1ccccc1C(=O)O | 1.8% (inactive) | 1.3% | 0.9% (inactive) | -0.1% (inactive) | -2.6% (inactive) | 1.1% (inactive) | 6.4% (inactive) | 11.5% (inactive) | -8.85% (inactive)
14 | CC(=O)O[C@H]1C[C@H](O[C@H]2[C@@H](O)C[C@H](O[C@@H]3[C@@H](O)C[C@H](O[C@H]4CC[C@@]5(C)[C@H](CC[C@@H]6[C@H]5C[C@@H](O)[C@]5(C)[C@@H](C7=CC(=O)OC7)CC[C@]65O)C4)O[C@@H]3C)O[C@@H]2C)O[C@H](C)[C@H]1O[C@@H]1O[C@H](CO)[C@@H](O)[C@H](O)[C@@H]1O | 1.6% (inactive) | 0.9% | 0.8% (inactive) | 73.3% (active) | 108% (active) | -0.9% (inactive) | 46.8% (active) | 54.2% (active) | 55.1% (active)
15 | C[C@]12CCC(=O)C=C1C=C[C@@H]1[C@H]2CC[C@@]2(C)[C@@H]1CC[C@@]2(O)CCC(=O)O | -1.1% (inactive) | 0% | -2.4% (inactive) | -15.4% (inactive) | 2% (inactive) | 0.9% (inactive) | 3.7% (inactive) | -2% (inactive) | -7.2% (inactive)
16 | OCCOc1ccccc1 | 0.5% (inactive) | 0.3% | -1.8% (inactive) | -10.3% (inactive) | 8.6% (inactive) | 3.7% (inactive) | -10.6% (inactive) | 24.2% (inactive) | -1.2% (inactive)
17 | C[C@]12CC[C@H]3[C@@H](CCC4=CC(=O)CC[C@@H]43)[C@@H]1CC[C@@H]2OC(=O)CCc1ccco1 | 2.9% (inactive) | 1% | 2.5% (inactive) | -67% (inactive) | 47.2% (active) | -3.2% (inactive) | 23.6% (inactive) | 37.2% (inactive) | 14.9% (inactive)
